Most compounds without a hit are left out; they make up all but 21% or so of the library.
CHX counter: affects cycloheximide protein synthesis inhibition readout, counter-screen; 300,000 tested, 12% active; max response, %; AID 2314; cell reporter, cycloheximide protein synthesis inhibition counterscreen; in the data active = max response mostly above about 13%, no sharp cut-off; inactive = mostly below about 14%; note: read at 38.3 µM for the half of the compounds with a filed dose; 0% is about no effect
NS1 function inh: influenza NS1 inhibition; Potency, µM (doses to about 46.1 µM), inactives show at the highest dose activity, positive = more growth; 270,000 tested, 0.4% active; AID 2326; calls by dose curve; note: potency is the fitted concentration of half-maximal effect; actives are rising curves; nearly all actives have a fitted effect of over 50% in size
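Compounds were scored for reversing the slow growth caused by influenza A NS1 in S. cerevisiae, measured by optical density at 600 nm. Assay medium contained 2% galactose at pH 6.0; NS1-free yeast of the same strain were the positive control.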
Pf growth 48h: P. falciparum growth inhibition at 48 hours (one generation) | P. falciparum luciferase growth in erythrocytes, 48 h | Potency, µM (series often up to 28.7 µM), without a hit: at the highest dose activity change, negative = inhibition, usual class: inhibitors | 310,000 tested, 5.9% active; note: potency is the fitted concentration of half-maximal effect; % is set by controls: 0 for no effect and ±100 for the full control effect
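First compound was added to culture medium, then infected red cells at 0.1% parasitemia and 2% hematocrit (final). After incubation at 37 C under 5% CO2, luciferase detection reagent was dispensed and light output recorded.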
Shiga inhibitor: inhibitors of Shiga toxin in Vero cells | inhibition, % at 38.7 µM | 290,000 tested, 9.2% active | Vero cells, Shiga toxin protein synthesis inhibition reporter; in the data active = inhibition mostly above about 28%, no sharp cut-off; inactive = mostly below about 43%; note: 0% is about no effect
Pf growth 96h: P. falciparum growth inhibition at 96 hour, primary screen for plastid delayed-death inhibitors; P. falciparum luciferase reporter growth, 96 h; Potency, µM (doses to about 28.7 µM), without a hit: at the top dose activity change, negative = inhibition, most hits filed as inhibitors; 320,000 tested, 6.9% active; note: potency is the fitted concentration of half-maximal effect; % is set by controls: 0 for no effect and ±100 for the full control effect
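Compounds incubated with erythrocytes infected by luciferase-expressing P. falciparum (2% hematocrit, 0.05% parasitemia final) for 96 hours, 37 C in 5% CO2. Growth inhibition scored as decreased luciferase luminescence.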
An asterisk follows results filed as active; i = inactive; ? = inconclusive; nt = no result shown; + = active, no number; [ ] = another dose, or the depositor's remark. Unless noted, calls come from the whole dose curve; as a rule, active = well fitted inhibition curve with a large enough effect; inconclusive = small, poorly fitted or top-dose-only effect, or another doubt; inactive = no such curve, though single readings can be large or run the other way.

SMILES	CHX counter	NS1 function inh	Pf growth 48h	Shiga inhibitor	Pf growth 96h
NC1=C(O)C(=O)[C@H](c2c[nH]c3ccc(OCc4ccccc4)cc23)O1	nt	-6%	nt	nt	nt
CCCCCOc1ccc(CSCCNC(=S)Nc2ccccc2)cc1	24*	-2%	?	62	10µM*
CCOC(=O)N1CCN(C(=O)Nc2ccc3nc(-c4ccccn4)c(-c4ccccn4)nc3c2)CC1	1	6%	-12%	-3	-13%
CC(C)c1cc(C(F)(F)F)nc(NNc2nc(C(C)C)cc(C(F)(F)F)n2)n1	nt	-1%	nt	nt	nt
COc1cccc(CNC(=O)CN2CCC(c3nc4ccc(C)cc4[nH]3)CC2)c1	-4	5%	-16%	12	-2%
CCOC(=O)C1CCN(c2ncnc3c2[nH]c2cccc(OC)c23)CC1	-3	-9%	?	-12	?
O=C(NNC(=S)NC(=O)c1ccccc1)c1ccc(O)cc1	7	-13%	nt	13	?
Cc1nn(-c2ccccc2)c(N)c1C1(O)C(=O)Nc2ccc([N+](=O)[O-])cc21 (configuration not stated)	-1	2%	3%	-4	-14%
Cc1ccc(C)c(N2N=C(C(=O)Nc3ccc(S(=O)(=O)N4CCCC4)cc3)CCC2=O)c1	-5	-8%	?	-6	?
CC(=O)N1CCC(=NNc2ccnc3cc(Cl)ccc23)CC1	-2	nt	1.9µM*	-17	2.6µM*
COc1cnc(N(C)C)nc1Sc1ccc(Cl)cc1	10	-46%	-17%	-10	61%
Cn1ccc(NC(=O)Nc2cccc([N+](=O)[O-])c2)n1	23*	-3%	?	39*	-2%[5.75 µM]
COc1cc(C(=O)N/N=C(\C)c2ccc(NC(=O)Cc3ccccc3)cc2)ccc1O	39*	4%	9%	45*	35%
O=C1SC(SCc2ccccc2)=N/C1=C\c1ccc(C(=O)O)cc1	-1	6%	13%	-7	-17%
OCCCn1c(-c2ccccc2)csc1=Nc1ccccc1	32	nt	?	73*	?
O=CN1CCN(C(=O)c2ccc([N+](=O)[O-])cc2)CC1	-1	6%	-1%	-14	0%
O=C(Nc1cnccn1)c1cccs1	19*	-17%	0%	66	nt
COc1ccc(-c2csc(N3C(=O)CNC3=S)n2)cc1	93*	21%	166%	140*	?
COc1cc(CNCc2ccccn2)ccc1OCc1ccc(Cl)cc1Cl	-4	3%	?	-7	10µM*
C=CCOc1cccc(NC(=O)c2ccccc2SC)c1	7	-6%	?	21	20%
O=C(Cn1c(C(F)(F)F)nc2ccccc21)c1ccc(F)cc1	-4	-3%	-10%	-16	-7%
COc1cc(CNc2ccccc2)c([N+](=O)[O-])cc1OC	1	0%	13µM*	nt	i
CCOc1ccc2[nH]c3c(NCCc4ccc(OC)c(OC)c4)ncnc3c2c1	1	-3%	4.7µM*	7	3.7µM*
COc1ccc(C(C)=O)cc1Cn1nc(C)c([N+](=O)[O-])c1C	1	nt	19µM*	4	?
O=C(Nc1c(-c2ccccc2)nc2ccccn12)c1ccccc1	5	-21%	?	19	-30%
SMILES	CHX counter	NS1 function inh	Pf growth 48h	Shiga inhibitor	Pf growth 96h
O=C(Nc1ccc(N2CCCC2)cc1)c1ccc2ccccc2c1	49*	?	302%	+	?
COc1cc(/C=C/CN2CCN(CCC(C)C)C(CCO)C2)ccc1O (configuration not stated)	3	10%	8%	1	-8%
Cc1cccc(OCCNc2ccc([N+](=O)[O-])cn2)c1	6	nt	14%	16	-24%
O=C(O)CCC(=O)N1CCc2cc(S(=O)(=O)NCc3ccc(Cl)cc3)ccc21	-4	1%	10%	1	12µM*
COC(=O)c1ccc(CSc2nnc(-c3c[nH]c4ccccc34)n2C)o1	6	5%	nt	-9	?
CCOC(=O)c1c(N2C(=O)Nc3ccccc3N2O)n[nH]c1-c1cccc(OC)c1	8	nt	57%	-7	-4%
CCCOc1cccc(-c2nn(-c3ccccc3)cc2/C=C(\C#N)C(=O)NCCCn2ccnc2)c1	-4	18%	2.1µM*	-2	10µM*
CCN(c1ccccc1)S(=O)(=O)c1cccc(C(=O)NCCN2CCOCC2)c1	nt	nt	0%	nt	?

High-throughput results: PubChem, National Center for Advancing Translational Sciences (NCATS)
